HCV inh = qHTS Assay for Inhibitors of Hepatitis C Virus (HCV) | Huh7.5.1 HCVcc-Cre infection, luciferase reporter, 44 h | AID 651820, 2012 | Potency, µM (doses to about 41.8 µM), without a hit: at the top dose activity change, negative = inhibition, usual class: inhibitors | 340,000 compounds, 3.4% hits; active = well fitted inhibition curve with a large enough effect; inconclusive = small, poorly fitted or top-dose-only effect, or another doubt; inactive = no such curve, though single readings can be large or run the other way; note: potency is the fitted concentration of half-maximal effect
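Compounds are dispensed onto cells plated 4 h earlier at 1,000 per well, with HCVcc-Cre virus (about 0.5 moi) added next. Following 44 h of culture, luminescent signal is measured for 15 sec after 15 min with substrate at room temperature.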
VACV Venus inh = qHTS for Stage-Specific Inhibitors of Vaccinia Orthopoxvirus: Venus Reporter Primary qHTS; 330,000 compounds, 0.46% hits; AID 720580, 2013; Vaccinia virus Venus reporter expression, fluorescence; Potency, µM (top dose mostly 36.5 µM), for inactives: at the highest dose activity change, negative = inhibition, usual class: inhibitors; calls by dose curve; tested in A549 cells; note: potency is the fitted concentration of half-maximal effect; nearly all actives have a fitted effect of over 30% in size
HCMV antiviral = qHTS Assay for inhibitors of the human cytomegalovirus (HCMV). HFF cells, HCMV-luciferase reporter, 72 h; stronger effect = lower value. activity change, negative = inhibition, % at 57.5 µM. 410,000 compounds, 4.5% hits; in the data active = activity change below about -60%; inconclusive = no clear call, values can overlap the other calls; inactive = above about -39%
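After 16 h attachment at 37C, HFF cells received test compound and HCMV-luciferase (1 PFU/cell); reporter luminescence read 72 h later, data normalized against buffer-only and known inhibitor Salinomycin.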
MARV entry inh = qHTS for inhibitors of binding or entry into cells for Marburg Virus | Marburg virus pseudotyped entry inhibition, cell reporter | 300,000 compounds, 1.8% hits | Potency, µM (titrated, usually from 37.8 µM), for inactives: at the top dose activity change, negative = inhibition, hits mostly inhibitors; calls by dose curve; tested in HEK293 cells; note: potency is the fitted concentration of half-maximal effect
Lassa entry inh = qHTS for Inhibitors of binding or entry into cells for Lassa Virus. Lassa virus pseudotype entry inhibition, cell reporter. Potency, µM (highest dose often 37.9 µM), for the others: top-dose activity change, negative = inhibition, most hits filed as inhibitors. 300,000 compounds, 1.2% hits. AID 540256, 2011; calls by dose curve; tested in HEK293 cells; note: potency is the fitted concentration of half-maximal effect; nearly all actives have a fitted effect of over 50% in size
VACV mCherry inh = qHTS for Stage-Specific Inhibitors of Vaccinia Orthopoxvirus: mCherry Reporter Primary qHTS; 310,000 compounds, 0.63% hits; Vaccinia virus mCherry reporter infection, fluorescence; Potency, µM (top dose mostly 36.5 µM), for the others: at the top dose activity change, negative = inhibition, most hits filed as inhibitors; AID 720579, 2013; calls by dose curve; tested in A549 cells; note: potency is the fitted concentration of half-maximal effect; nearly all actives have a fitted effect of over 35% in size
* hit, by the source's call; i = inactive; ? = inconclusive; . = no result given; ! = not confirmed by another sample; [ ] = another dose, or the depositor's remark. This is a sample that favours compounds with a hit; in the whole collection about 7.8% have one here. % is set by controls: 0 for no effect and ±100 for the full control effect.

SMILES	HCV inh	VACV Venus inh	HCMV antiviral	MARV entry inh	Lassa entry inh	VACV mCherry inh
CCOC(=O)c1cc(-c2ccc(OC)cc2)n(CCC(=O)NC2CCN(Cc3ccccc3)CC2)c1C	?	?	141	.	.	-22%
COCOc1c2c(c(OCOC)c3c(OCOC)cccc13)/C(=N/NS(C)(=O)=O)C1=C2CCCC1	.	.	.	1%[14.2 µM]	.	.
O=C(c1cc(F)ccc1F)C1CCCN(Cc2cccn2-c2ccccn2)C1 (stereo not given)	6%	.	-32	.	.	.
COc1ccc(CCNc2cc(N3CCN(C(=O)c4ccccc4F)CC3)ccc2[N+](=O)[O-])cc1OC	?	?	-97*	?	?	?
CCCn1nc(NC(C)=O)c2cc3cccc(C)c3nc21	11µM*	.	-11	.	.	.
COc1ccc(-c2cc(N3CCCC3)n3ncnc3n2)cc1	13µM*	-24%	-98*	-22%[46.1 µM]	-11%	?
CC1CCC(NC(=O)c2ccc3c(c2)OCO3)CC1 (stereo not given)	-8%	0%	32	?	3.5µM*	-6%
COC(=O)C1C(=O)C(C(=O)c2ccccc2)C(=O)CC1(C)C (stereo not given)	2%	.	35	.	.	.
CCOC(=O)c1cc(CC)sc1/N=C/c1c(O)ccc2ccccc12	-27%	-11%	-70*	-10%	?	-20%
COc1ccc(-c2nc(SCC(=O)Nc3c(C)cc(C)cc3C)n[nH]2)cc1	.	-23%	?	.	?	-24%
Cc1cccc(NC(=O)c2oc3ccc(S(=O)(=O)N4CCOCC4)cc3c2C)c1C	10µM*	.	-24	?	?	.
CCC(=NCC1CCCO1)c1c(O)n(Cc2ccccc2)c(=O)[nH]c1=O (stereo not given)	14%	.	19	13%	1.6µM*	.
CS(=O)(=O)N1Cc2cnnn2-c2ccccc2C1C#N (stereo not given)	20%[8.37 µM]	0%	15	.	.	-9%
O=C(/C=C/c1ccc(F)cc1)NNC(=O)CCN1CCN(Cc2ccccc2)CC1	0%	?	-96*	?	?	11µM*
CCc1ccc(NC(=O)CSc2nccn2-c2cccc(C)c2C)cc1	.	-8%	-36	.	?	-3%
CCOc1ccc2[nH]c(=O)c(CN(CCO)C3(c4nnnn4C4CCCCC4)CCCCC3)cc2c1	11%	-10%	-61*	?	5%	-10%
CCN(CC)S(=O)(=O)c1cc(C(=O)Nc2cc(C)on2)ccc1Cl	?	1%	-64*	-28%[46.1 µM]	12%[46.1 µM]	-15%
O=[N+]([O-])c1cc(S(=O)(=O)N2CCCCCC2)ccc1F	?	14µM*	-97*	11µM*	?	?
COc1ccc(CCNC(=O)c2cnn(-c3cccc(C)c3)c2C2CCN(C(=O)OC(C)(C)C)CC2)cc1OC	.	-10%	0	.	-15%[46.1 µM]	i
CC(=O)Nc1cc(C(=O)N2CCCC(C)C2)cc2ncn(CCc3ccccn3)c12 (stereo not given)	.	-16%	.	.	.	i
CCN1C(=O)[C@@H]2[C@@H](c3ccc(-c4ccc(OC)cc4)cc3)N3CCCC[C@@]3(C(=O)OC)[C@@H]2C1=O	3.2µM*	-13%	26	.	.	-15%
Nc1c(Cl)cc(C2=NCCn3nc4cc([N+](=O)[O-])ccc4c32)cc1Cl	?	-18%	57	.	.	-14%
CC(C)C[C@H](NC(=O)[C@H](CCC(N)=O)NC(=O)[C@H](CCCCN)NC(=O)[C@H](CCC(N)=O)NC(=O)[C@@H](N)CCC(=O)O)C(=O)N[C@@H](CCC(N)=O)C(=O)O	.	-7%[3.33 µM]	.	.	.	-17%[3.33 µM]
Cc1ncc(CNC(=O)N(CCCl)N=O)c(N)n1	2.8µM*	-15%	9	?	0%	-5%
O=C(COc1ccccc1)Nc1c(C(=O)N2CCN(c3ccc(F)cc3)CC2)oc2ccccc12	.	-12%	-107*	.	0%[46.1 µM]	-7%
SMILES	HCV inh	VACV Venus inh	HCMV antiviral	MARV entry inh	Lassa entry inh	VACV mCherry inh
COc1cccc(Oc2cn[nH]c2-c2ccc(OC)cc2O)c1	11µM*	?	-7	?	?	?
CC(=O)NCCNc1nc2cc(-c3ccc(Cl)cc3C)sc2c(=O)n1C	.	-29%	35	.	.	-2%
CCOc1ccc2nc(NC3=NC(c4ccc(OC)cc4)CC(=O)N3)nc(C)c2c1 (stereo not given)	8.9µM*	-19%	-70*	?	?	-21%
CCOC(=O)/C=c1\s/c(=C\c2ccc3cc(OC)ccc3c2)c(=O)n1CC(=O)NCc1ccc2c(c1)OCO2	-29%	7%	-100*	-22%[46.1 µM]	3%	-8%
CCCCCN1C(=O)c2cc(OC)ccc2[C@@]2(C(=O)OCC)Cc3cc(Cl)ccc3[C@@H]12	.	?	-103*	.	.	?
O=C(C=P(c1ccccc1)(c1ccccc1)c1ccccc1)c1ccccc1-c1ccccc1C(=O)C=P(c1ccccc1)(c1ccccc1)c1ccccc1	?	3.5µM*	-98*	?	2.2µM*	?
c1cc2c(cc1CCNC1C3CC4CC(C3)CC1C4)OCO2 (stereo not given)	?	.	65	?	-20%	.
CC(=O)N1C(=O)NC(C)=C(C#N)C1c1ccccc1 (stereo not given)	.	.	.	-10%[14.2 µM]	.	.
O=[N+]([O-])c1ccc(N2CCNCC2)cc1N1CCCCC1	10µM*	.	-14	?	3%	.
Oc1c(N=NC(=S)Nc2ccccc2F)c2ccccc2n1Cc1ccccc1F	13µM*	.	-26	.	.	.
COC(=O)c1[nH]c2cc(OC)ccc2c1NC(=O)c1ccc2c(c1)OCO2	2.5µM*	.	-39	-16%	-3%	.
COc1ccccc1CN1C[C@@H]2C[C@@H](c3ccccc3C)N3CCC[C@@]23C1=O	?	-16%	-7	.	.	-8%
CCc1cc2c(nc1CC)CCN(CCC(C)=NO[C@@H]1O[C@H](COC(C)=O)[C@@H](OC(C)=O)[C@H](OC(C)=O)[C@@H]1OC(C)=O)C2	.	.	.	-19%[14.2 µM]	.	.
CCOc1ccc(NC(=O)N(Cc2c[nH]c3ccccc23)C2CCCCCC2)cc1	.	1%[7.34 µM]	104	?	-5%[46.1 µM]	1%[7.34 µM]
CC1CCC(NCCc2ccc3c(c2)OCO3)CC1 (stereo not given)	?	-6%	-13	16µM*	8%	-1%
C=CCN(c1ccccc1)S(=O)(=O)c1cccc(C(=O)Nc2ncccc2O)c1	-2%	1%	.	0%[46.1 µM]	?	-17%
CCCN1CCc2cccc3c2C1Cc1ccc(O)c(O)c1-3 (stereo not given)	.	-9%	.	?	.	i
COc1cc2c(cc1OC)n(Cc1cccc(C(F)(F)F)c1)c(=O)n1nc(-c3ccccc3)nc21	.	-23%	-4	-1%[46.1 µM]	17%[46.1 µM]	-14%
CN=c1scc(-c2ccco2)n1/N=C/c1ccc(O)c(O)c1	2.5µM*	-26%	68	?	?	-25%
Fc1ccc(Oc2nccc(-c3ccc(Cl)cc3)n2)cc1	-12%	-8%	-26	21%[46.1 µM]	?	.
COc1ccc(OC)c(CN2CCC(Cc3ccccc3)CC2)c1	-25%	.	-8	.	.	.
O=C(CNC(=O)c1ccccc1F)OCc1nc2ccccc2s1	-11%	-1%	13	?	?	-15%

Assay outcomes (PubChem)
